# Measured values: PubChem BioAssay (NCATS)
# Values joined by “and” are separate entries in the source; they are usually repeats but may differ in a detail not shown here. Equal entries are not always repeated. Inconclusive results are not listed. Unmarked numbers belong to inactive results. Active and inactive are the calls of the source. Calls come from the whole dose curve; as a rule, active = well fitted curve in either direction with a large enough effect (not every such curve was filed as active); inconclusive = small, poorly fitted or top-dose-only effect, or another doubt; inactive = flat fitted curve, though single readings scatter.
# Assay: NFAT Signaling Pathway (AID 444)
# Conditions: Jurkat NFAT-bla M1, carbachol, beta-lactamase ratio, 5 h; at 17.2 µM (top of the series)
# Description: NCGC Assay Overview: The nuclear factor of activated T cells (NFAT) family of transcription factors has been found primarily in most immune system cells and some other non-immune cells. NFAT plays the immunomodulatory role, primarily in T-cell activation and differentiation. NFAT target genes are also involved in the regulation of apoptosis and differentiation in non-immune cell types. The NFAT sequence was engineered to the upstream of the ?-lactamase reporter gene and transfected into Jurkat cells with co-transfection of muscarinic receptor1 [provided by Invitrogen Corp]. When an extracellular stimulus, such as carbachol, binds to the GPCR M1 receptor, it stimulates a signaling cascade that activates NFAT response element and ?-lactamase expression by phosphorylating the NFAT binding protein. This cell based ?-lactamase reporter gene assay can accurately monitor any changes occurring along the NFAT pathway, and can be used for screening small molecule inhibitor or activator upon activation by carbachol EC50 concentration. A small molecular library were screened in a titration series resulting in AC50s (can be either IC50s or EC50s).
# NCGC Assay Protocol Summary: The cells were prepared in RPMI 1640 medium containing 0.1% dialyzed FBS and 25 mM HEPES at 1.6 x 10^6cell/ml. The assay was performed in 1536-well plate format as follows: 5 ul of cell preparation 23 nl of compounds 1ul of carbachol (final concentration 1 uM) Briefly centrifuge the plates and incubate at 37 °C for 5 hours 1 ul of CCF4 dye mixture Incubate the plates at RT for 1 hour Read the plate in EnVision plate reader (Ex= 405nm, and Em1=460nm and Em2=530nm). The %Activity was determined from the ratio of 460nm/530nm. Data normalization and AC50 calculations were accomplished using GeneData software.
# % is set by controls: 0 for no effect and ±100 for the full control effect.
row,Structure (SMILES),"activity change, negative = inhibition"
1,COc1ccc(Cl)cc1C(=O)NCCc1ccc(S(=O)(=O)NC(=O)NC2CCCCC2)cc1,-3.12% and -29.5%
2,CN(C)CCCN1c2ccccc2Sc2ccc(Cl)cc21,-73.6% (active)
3,C[C@]12CC[C@@H]3c4ccc(O)cc4CC[C@H]3[C@@H]1CCC2=O,-19.8%
4,C#CCN(C)Cc1ccccc1,4.68% and -0.725%
5,CC1(C)OC(=O)NC1=O,-1.86%
6,c1ccc2c(CC3=NCCN3)cccc2c1,-19.1%
7,CC(CN1c2ccccc2Sc2ccccc21)N(C)C (stereo unspecified),-73.5% (active)
8,CNC(=O)Oc1ccc2c(c1)[C@]1(C)CCN(C)[C@@H]1N2C,5.79%
9,Nc1ccc(S(=O)(=O)Nc2ccc(Cl)nn2)cc1,9.43%
10,CC(C)NC[C@H](O)c1ccc(O)c(O)c1,-6.44% and -3.44%
11,CCCCN1CCCC[C@H]1C(=O)Nc1c(C)cccc1C,3.05%
12,CCN(CC)CCOC(=O)C1(C2CCCCC2)CCCCC1,-68.8% (active)
13,C[C@]12C[C@H](O)[C@H]3[C@@H](CCC4=CC(=O)CC[C@@]43C)[C@@H]1CC[C@@H]2C(=O)CO,2.08%
14,CCOc1ccc2ccccc2c1C(=O)N[C@@H]1C(=O)N2[C@@H]1SC(C)(C)[C@@H]2C(=O)O,1.54%
15,Cc1ncc([N+](=O)[O-])n1CC(O)CCl (stereo unspecified),-27.2%
16,CC[C@H]1CN2CCc3cc(OC)c(OC)cc3[C@@H]2C[C@@H]1C[C@H]1NCCc2cc(OC)c(OC)cc21,-131% (active)
17,CCn1cc(C(=O)O)c(=O)c2cnc(N3CCNCC3)nc21,-4.81%
18,CSc1ccc2c(c1)N(CCC1CCCCN1C)c1ccccc1S2 (stereo unspecified),-83% (active)
19,Cc1c(Cl)cccc1Nc1ccccc1C(=O)O,-35.5%
20,Nc1ccc(S(=O)(=O)Nc2nccs2)cc1,2.2%
21,C[C@@H]1C[C@H]2[C@@H]3C[C@H](F)C4=CC(=O)C=C[C@]4(C)[C@@]3(F)[C@@H](O)C[C@]2(C)[C@@]1(O)C(=O)CO,-28.6%
22,CCC(=O)c1ccc(O)cc1,-1.37%
23,CN1[C@@H]2CC(OC(=O)[C@H](CO)c3ccccc3)C[C@H]1[C@@H]1O[C@@H]12 (stereo partly specified),-78.1% (active)
24,Cc1cc(CC(=O)O)n(C)c1C(=O)c1ccc(Cl)cc1,1.18%
25,OCC(O)CN1CCN(c2ccccc2)CC1 (stereo unspecified),8.65%
26,NS(=O)(=O)c1cc2c(cc1Cl)NC(CSCc1ccccc1)=NS2(=O)=O,-9.25% and 1.09%
27,Cn1cc[nH]c1=S,-4.58%
28,CNCCCC1c2ccccc2C=Cc2ccccc21,-94% (active)
29,CCN(CC)CCNC(=O)c1cc(Cl)c(N)cc1OC,-0.325% and -6.2%

# Same assay, conditions: Jurkat NFAT-bla M1, carbachol, beta-lactamase ratio, 5 h; at 38 µM (top of the series)
row,Structure (SMILES),"activity change, negative = inhibition"
1,COc1ccc(Cl)cc1C(=O)NCCc1ccc(S(=O)(=O)NC(=O)NC2CCCCC2)cc1,0.0491%
2,C=Cc1c(C)c2cc3[nH]c(cc4nc(cc5nc(cc1[nH]2)C(C)=C5CCC(=O)O)C(CCC(=O)O)=C4C)c(C)c3C=C,10.7%
3,C#CCN(C)Cc1ccccc1,4.11%
4,CC1=C(CC(=O)O)c2cc(F)ccc2/C1=C\c1ccc(S(C)(=O)=O)cc1,13.8%
5,NC(N)=NCCC[C@H](N)C(=O)O,-0.248%
6,CCN(CC)CCOC(=O)C1(C2CCCCC2)CCCCC1,-63.7% (active)
7,CC1=C(CC(=O)O)c2cc(F)ccc2/C1=C\c1ccc(S(C)=O)cc1 (stereo unspecified),2.92%
8,CC(C)C(=O)c1c(C(C)C)nn2ccccc12,-1.94%
9,NC1CCN(c2cccc(Cl)n2)CC1,-6.65%
10,Nc1cc(=O)[nH]c(N)n1,-0.946%
11,Cc1cc(N)c2ccccc2[n+]1CCCCCCCCCC[n+]1c(C)cc(N)c2ccccc21,-78.7% (active)
12,CCN(CC)CCNC(=O)c1cc(Cl)c(N)cc1OC,4.1%
